We go through 51 compounds from PubChem BioAssay AID504332 (National Center for Advancing Translational Sciences (NCATS), 2011).

“And” between values parts separate entries of the source, which are not always exact repeats. Equal entries are not always repeated. Among all 350,000 compounds or so, about 31,000 (8.9%) were called active. Inconclusive results (about 15%) are left out. Calls come from the whole dose curve; as a rule, active = well fitted inhibition curve with a large enough effect; inconclusive = small, poorly fitted or top-dose-only effect; inactive = no such curve, though single readings can be large or run the other way. The list comes from a sample in which actives are over-represented; it also holds similar structures and randomly drawn compounds. Some structures have more than one record in an assay (separate samples or runs), and their calls can disagree.
% is set by controls: 0 for no effect and ±100 for the full control effect; potency is the fitted concentration of half-maximal effect.

In the test the target is Histone-lysine N-methyltransferase EHMT2 (Homo sapiens) (UniProt Q96KQ7). Put plainly: qHTS Assay for Inhibitors of Histone Lysine Methyltransferase G9a. Note: nearly all actives have a fitted effect of over 75% in size. Conditions: G9a H3K9 monomethylation, AlphaScreen, 2 h; series mostly up to 59 µM; activity, negative = inhibition: at the top concentration. The procedure, abridged: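 Methyltransferase reactions run at room temperature for 2 h (20 nM enzyme, 500 nM biotin-H3K9 peptide, 20 uM SAM) after a 15 min compound preincubation; product detected by AlphaScreen beads and anti-H3K9me1 antibody.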
Chain of Histone-lysine N-methyltransferase EHMT2 (Homo sapiens) (Q96KQ7 913-1193 limits assumed): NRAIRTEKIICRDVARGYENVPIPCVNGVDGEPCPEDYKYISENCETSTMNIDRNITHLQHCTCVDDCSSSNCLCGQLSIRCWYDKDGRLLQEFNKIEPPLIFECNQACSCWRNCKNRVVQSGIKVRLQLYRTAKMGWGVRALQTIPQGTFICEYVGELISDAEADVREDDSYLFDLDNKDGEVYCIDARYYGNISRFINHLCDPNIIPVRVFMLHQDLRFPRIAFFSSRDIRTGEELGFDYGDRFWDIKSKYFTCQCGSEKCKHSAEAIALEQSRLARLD
Turning to `O=C(CCSCc1cccc(F)c1)NCc1ccccc1`, the “activity, negative = inhibition” value is -6.15% (inactive).

Turning to `COCCCNC(=S)N(CCN(C)C)Cc1cc2cc3c(cc2[nH]c1=O)OCCO3`, the Potency was 35.5 µM (active).

Turning to `OC(c1ccc(Cl)cc1)C(CN1CCOCC1)c1ccccc1` (stereo unspecified), the activity, negative = inhibition was -30.5% [at 2.33 µM] (inactive).

For `O=C(CSc1nnc(-c2ccco2)n1CC1CCCO1)c1ccccc1` (stereo unspecified), the Potency is 50.1 µM (active).

`C(=C\c1ccccc1)/CSc1nnc(-c2cccnc2)n1Cc1ccco1`: the Potency is 50.1 µM (active).

With `O=[N+]([O-])c1ccc(N/N=C/c2ccccc2)cc1`, the “activity, negative = inhibition” value is -4.27% [at 102 µM] (inactive).

Consider `O=C(COC(=O)c1ccc([N+](=O)[O-])cc1Cl)NC(=O)c1ccccc1`, for which the “activity, negative = inhibition” value is -29.5% [at 102 µM] (inactive).

Turning to `Cc1n[nH]c(=O)c2c(NC(=O)CSc3cc(Cl)ccc3Cl)oc(C)c12`, the “activity, negative = inhibition” value is 18.3% [at 2.33 µM] (inactive).

Regarding `CCc1nnc(NC(=O)CSc2nc3c(c(=O)n2-c2ccccc2OC)SCC3)s1`, the activity, negative = inhibition was -12.8% [at 12.7 µM] (inactive).

`CCCSc1ncc(Cl)c(C(=O)Nc2c(C(=O)Nc3ccccc3)oc3ccccc23)n1`: the “activity, negative = inhibition” value is -2.95% (inactive).

On to `O=C(CN1CCCCCC1)Nc1ccc(Br)cc1Br`, for which the “activity, negative = inhibition” value is 105% [at 102 µM] (inactive).

`COc1ccc(-c2nc3nc(C)cc(C)n3c2Nc2c(C)cccc2C)cc1`: the “activity, negative = inhibition” value is -32.3% (inactive).

On to `COc1cccc(N2CCN(CC(=O)Nc3ccnn3C3CCCC3)CC2)c1`, for which the “activity, negative = inhibition” value was 3.38% [at 12.7 µM] (inactive).

`CCOc1ccc(CCNC(=O)COC(=O)CCS(=O)(=O)c2ccc(C)cc2)cc1OCC`: the “activity, negative = inhibition” value was -3.67% [at 0.501 µM] (inactive).

`COc1ccc(/C=C(\C#N)C(=O)OCC(=O)N(C)C2CCS(=O)(=O)C2)cc1` (stereo unspecified): the “activity, negative = inhibition” value was 1.94% [at 102 µM] (inactive).

As to `Cc1cc2nc(SCCN3CCOCC3)[nH]c2cc1C`, the “activity, negative = inhibition” value was 12.3% (inactive).

`C/C(=N\Nc1ccc(S(N)(=O)=O)cc1[N+](=O)[O-])c1cccs1`: the Potency was 25.1 µM (active).

On to `CC(=O)Nc1ccc(S(=O)(=O)N2CCN(c3ccc([N+](=O)[O-])c(NCCN4CCOCC4)c3)CC2)cc1`, for which the Potency was 70.8 µM (active).

With `COc1ccccc1-n1c(-c2cc(-c3ccco3)[nH]n2)n[nH]c1=S`, the Potency was 2.82 µM (active).

Regarding `CN(CC(=O)Nc1cccc(F)c1)C(=O)C1CC(=O)N(CCc2ccccc2)C1` (stereo unspecified), the activity, negative = inhibition is -1.48% [at 102 µM] (inactive).

In the case of `CC1(C)SC2C(NC(=O)COc3ccccc3)C(=O)N2C1C(=O)O` (stereo unspecified), the Potency entry was “inactive and 39.8 µM (active)”.

As for `CCOC(=O)N1CCc2c(sc(NCc3cccc(F)c3)c2C(=O)Nc2ccccc2OCC)C1`, the Potency was 1.41 µM (active).

For `COc1ccccc1OCCCn1c(-c2ccc(Cl)cc2)nc2ccccc2c1=O`, the “activity, negative = inhibition” value was 1.97% (inactive).

Turning to `CSc1ccc(CCNC(=O)c2cc(C)nc3c2c(C)nn3-c2cccc(F)c2)cc1`, the “activity, negative = inhibition” value was -2.67% (inactive).

As to `Cc1ccc(-n2ncc3c2CCCC3NC(=O)c2cnccn2)cc1C` (stereo unspecified), the “activity, negative = inhibition” value was -6.28% [at 0.501 µM] (inactive).

As to `CC(NC(=O)c1ccccc1F)c1cccc2ccccc12` (stereo unspecified), the “activity, negative = inhibition” value was 0% [at 2.33 µM] (inactive).

Turning to `CCNC(=O)c1cc2n(n1)CCCN(Cc1ccc(C)cc1)C2=O`, the “activity, negative = inhibition” value is -1.49% [at 12.7 µM] (inactive).

On to `Cc1ccc(-c2nn3c(=O)cc(CN4CCN(S(=O)(=O)c5ccc(Cl)cc5)CC4)nc3s2)cc1`, for which the “activity, negative = inhibition” value was 7.37% (inactive).

Regarding `O=C1CC(c2ccccc2)C(=O)N1c1cccc(O)c1` (stereo unspecified), the “activity, negative = inhibition” value is -7.63% (inactive).

On to `Oc1ccc(N=Cc2sc3ccccc3c2Cl)cc1`, for which the Potency was 10 µM (active).

Consider `Cc1ccc(C(=O)Nc2ccc(OCc3cc(=O)n4c5c(sc4n3)CCCC5)cc2)cc1`, for which the “activity, negative = inhibition” value was 7.45% (inactive).

Turning to `Cc1ccccc1CN1C(=O)c2ccccc2Sc2ccc(C(=O)NCCCN3CCOCC3)cc21`, the “activity, negative = inhibition” value was -26.2% (inactive).

As for `Cc1nnc(C)n1-c1ccc(C(=O)Nc2cccc(Br)c2)cc1`, the “activity, negative = inhibition” value was -0.406% (inactive).

Regarding `O=C(CC(c1cccs1)N1Cc2ccccc2C1=O)Nc1ccc(F)c(F)c1` (stereo unspecified), the “activity, negative = inhibition” value was -1.11% (inactive).

Take `O=C(NC(Cc1ccccc1)C(=O)N1CCCC(C(F)(F)F)C1)c1ccccc1` (stereo unspecified): the “activity, negative = inhibition” value is -2.41% [at 102 µM] (inactive).

Turning to `CCCCn1c(=O)c(CCC(=O)OCC(=O)Nc2ccc(C)c(Cl)c2)nc2ccccc21`, the “activity, negative = inhibition” value was 21.2% (inactive).

For `COc1ccc(S(=O)(=O)N2CCOCC2)cc1NC(=O)c1ccc(OCC(C)C)c(OC)c1`, the “activity, negative = inhibition” value is 22.9% [at 2.33 µM] (inactive).

For `CCC(=O)Nc1cccc(C(=O)OCc2cc(=O)n3nc(CC)sc3n2)c1`, the activity, negative = inhibition is -1.91% [at 12.7 µM] (inactive).

For the compound `Cc1ccc2[nH]cc(CCNC(=O)C3CCCCC3)c2c1`, the “activity, negative = inhibition” value is 7.65% (inactive).

As for `COc1cc(/C=C(\C#N)c2nc3ccccc3[nH]2)ccc1O`, the Potency is 39.8 µM (active).

For the compound `Cc1cccc(-n2cc(CN3CCN(C(=O)c4ncn[nH]4)CC3)c(-c3cccc(F)c3)n2)c1`, the “activity, negative = inhibition” value was -37.2% [at 102 µM] (inactive).

As to `O=C(CN1CCN(Cc2ccc(Cl)cc2)C1=O)NCc1ccc(F)cc1`, the “activity, negative = inhibition” value was -4.97% (inactive).

On to `COc1ccc(-n2nc(C(=O)NCC(=O)N3CCN(c4ccccc4OC)CC3)c3ccccc3c2=O)c(OC)c1`, for which the “activity, negative = inhibition” value was -74.2% [at 102 µM] (inactive).

Turning to `COC(=O)c1cc(Oc2ccc(S(=O)(=O)N3CCOCC3)cc2[N+](=O)[O-])cc(C(=O)OC)c1`, the activity, negative = inhibition was 19.1% [at 12.7 µM] (inactive).

Turning to `CCOC(=O)/C(C#N)=C/c1ccc(N2CCCCC2)cc1`, the activity, negative = inhibition is 442% [at 102 µM] (inactive).

For `CCN(CC)S(=O)(=O)c1ccc(C(=O)N=c2sc3cccc(OC)c3n2C)cc1`, the “activity, negative = inhibition” value is 31.3% (inactive).

For the compound `O=C(O)CC/C(=C\c1cc2c(cc1Br)OCO2)c1nc2ccccc2s1`, the Potency is 35.5 µM (active).

With `CCN(CC)S(=O)(=O)c1ccc(NC(=O)c2cnc(C)cn2)cc1`, the “activity, negative = inhibition” value is 0.345% [at 0.501 µM] (inactive).

As for `O=C(Cn1c(=O)n(Cc2ccccc2)c(=O)c2sc3ccccc3c21)Nc1ccccc1F`, the “activity, negative = inhibition” value was 7.47% (inactive).

Regarding `COc1ccc(-c2ocnc2C(=O)Nc2ccc3c(c2)CCC3)cc1`, the “activity, negative = inhibition” value was -7.46% (inactive).

In the case of `Cc1cccc(-n2c(C)cc(/C=N\NC(=O)c3cccs3)c2C)c1`, the “activity, negative = inhibition” value was 1.88% (inactive).
